The record followed here is PubChem BioAssay AID1159580 (chemical genetic matrix, 2015).

This assay in a line: chemical genetic growth profiling, strain panel (AID 1159580).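 Also: tested at 20 µM; growth read once vehicle control cultures reached saturation at 30 °C; 1 = growth at the plate median or of vehicle wells; lower values mean less growth of the strain.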 The note with it: growth OD.
Where [1] appears, read: S. cerevisiae deletion strains, locus YHR030C, strain SLT2, hits give low values.
Where [2] appears, read: S. cerevisiae deletion strains, locus YAL013W, strain DEP1, hits give low values.
Where [3] appears, read: S. cerevisiae deletion strains, locus YBR229C, strain ROT2, hits give low values.
Where [4] appears, read: S. cerevisiae deletion strains, locus YDL101C, strain DUN1, hits give low values.
Setting [5] is: S. cerevisiae deletion strains, locus YDL134C, strain PPH21, hits give low values.
[6] abbreviates: S. cerevisiae deletion strains, locus YDR150W, strain NUM1, hits give low values.
Where [7] appears, read: S. cerevisiae deletion strains, locus YEL061C, strain CIN8, hits give low values.
[8] abbreviates: S. cerevisiae deletion strains, locus YGR078C, strain PAC10, hits give low values.
Setting [9] is: S. cerevisiae deletion strains, locus YGR229C, strain SMI1, hits give low values.
Where [10] appears, read: S. cerevisiae deletion strains, locus YHR087W, strain rtc3, hits give low values.
[11] abbreviates: S. cerevisiae deletion strains, locus YJL187C, strain SWE1, hits give low values.
The mark [12] stands for this setting: S. cerevisiae deletion strains, locus YJR043C, strain POL32, hits give low values.
[13] abbreviates: S. cerevisiae deletion strains, locus YJR075W, strain HOC1, hits give low values.
Setting [14] is: S. cerevisiae deletion strains, locus YKL190W, strain CNB1, hits give low values.
[15] abbreviates: S. cerevisiae deletion strains, locus YLR039C, strain RIC1, hits give low values.
Setting [16] is: S. cerevisiae deletion strains, locus YLR058C, strain SHM2 (second series), hits give low values.
Setting [17] is: S. cerevisiae deletion strains, locus YLR085C, strain ARP6, hits give low values.
Where [18] appears, read: S. cerevisiae deletion strains, locus YLR262C, strain YPT6, hits give low values.
[19] abbreviates: S. cerevisiae deletion strains, locus YML094W, strain GIM5, hits give low values.
Setting [20] is: S. cerevisiae deletion strains, locus YMR219W, strain ESC1, hits give low values.
Where [21] appears, read: S. cerevisiae deletion strains, locus YMR263W, strain SAP30, hits give low values.
Where [22] appears, read: S. cerevisiae deletion strains, locus YNL153C, strain GIM3, hits give low values.
[23] abbreviates: S. cerevisiae deletion strains, locus YNL298W, strain CLA4 (second series), hits give low values.
Setting [24] is: S. cerevisiae deletion strains, locus YNL322C, strain KRE1, hits give low values.
Where [25] appears, read: S. cerevisiae deletion strains, locus YNR030W, strain Alg12, hits give low values.
[26] abbreviates: S. cerevisiae deletion strains, locus YPL055C, strain LGE1, hits give low values.
Setting [27] is: S. cerevisiae deletion strains, locus YPL241C, strain CIN2, hits give low values.
The mark [28] stands for this setting: S. cerevisiae deletion strains, locus YPR135W, strain CTF4, hits give low values.
[29] abbreviates: S. cerevisiae strains, strain wild type, hits give low values.

Structures are written as SMILES. The campaign covered roughly 5,500 compounds. About 2,000 (36%) were called active. Another 18% or so got no clear call; they are omitted. This is one part of the list. Values without a mark were called inactive. Rule as the data show it: active = normalized growth mostly below about 0.91 (no sharp cut-off); inconclusive = no clear call, values can overlap the other calls; inactive = mostly above about 0.92.

Turning to `CN(C(=O)C(Cl)Cl)c1ccc(OC(=O)c2ccco2)cc1`, the normalized growth was 0.959 under setting [1]; 0.98 (S. cerevisiae deletion strains, locus YHR079C, strain IRE1, hits give low values); 0.973 (S. cerevisiae deletion strains, locus YJL095W, strain BCK1, hits give low values); 0.915 (S. cerevisiae deletion strains, locus YJR066W, strain TOR1, hits give low values); 1.05 (S. cerevisiae deletion strains, locus YLR113W, strain HOG1, hits give low values); 0.96 (S. cerevisiae deletion strains, locus YNL183C, strain NPR1, hits give low values). Also, the normalized growth by setting is: (S. cerevisiae deletion strains, locus YOR231W, strain MKK1, hits give low values) 0.975; (S. cerevisiae deletion strains, locus YPL256C, strain CLN2, hits give low values) 1.
Take `CC(C)S(=O)(=O)c1csc(C(N)=O)c1Cl`: the normalized growth runs as follows: under setting [2], 1.01; under setting [3], 1.02; (S. cerevisiae deletion strains, locus YCL061C, strain MRC1, hits give low values) 1.02; under setting [4], 0.989; under setting [5], 1.01; under setting [6], 0.958. Further, the normalized growth under setting [7] was 1.04; the normalized growth under setting [8] is 1; the normalized growth under setting [9] was 1; the normalized growth under setting [1] was 1.09; the normalized growth under setting [10] was 1; the normalized growth under setting [11] was 0.983. Moreover, the normalized growth was 1.01 under setting [12]; 1.01 under setting [13]; 1.01 under setting [14]; 1.05 under setting [15]; 1.01 under setting [16]; 1.02 under setting [17]. Further, the normalized growth was 1.05 under setting [18]; 0.996 under setting [19]; 1.01 under setting [20]; 0.996 under setting [21]; 1.01 (S. cerevisiae deletion strains, locus YMR307W, strain GAS1, hits give low values); 1 under setting [22]. Besides, the normalized growth is 1.04 under setting [23]; 1.01 under setting [24]; 1.03 under setting [25]; 0.954 under setting [26]; 0.991 under setting [27]; 1.07 under setting [28]. For the same compound, under setting [29], the normalized growth was 1.02.
Turning to `COC(=O)c1scc(S(=O)(=O)C(C)C)c1N/N=C(/C#N)C(=O)c1ccccc1`, the normalized growth is 0.965 under setting [2]; 0.974 under setting [3]; 0.986 under setting [4]; 0.974 under setting [5]; 0.973 under setting [6]; 0.965 under setting [7]. Also, the normalized growth was 0.969 under setting [8]; 0.971 under setting [9]; 0.929 under setting [1]; 0.927 under setting [10]; 1.03 under setting [11]; 0.995 under setting [12]. Besides, the normalized growth was 0.961 under setting [13]; 0.976 under setting [14]; 0.902 under setting [15]; 0.954 under setting [16]; 1.06 under setting [17]; 0.839 under setting [18]. Further, the normalized growth by setting is: under setting [19], 1.04; under setting [20], 0.95; under setting [21], 0.905; under setting [22], 0.998; under setting [23], 0.983; under setting [24], 0.942 (active). Besides, the normalized growth runs as follows: under setting [25], 1.01; (S. cerevisiae deletion strains, locus YOL006C, strain TOP1, hits give low values) 0.923; under setting [26], 0.885; under setting [27], 1.02; under setting [28], 0.928; under setting [29], 0.967.
